PubChem BioAssay

Assay: optical density shifts of acrAB sulA E. coli – strain DRC41, OD650, 48 h, E. coli filamentation inducer project, primary screen (AID 1152);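 also: E. coli MC1000 strain DRC41 lacking acrAB efflux pump and sulA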
Settings: higher = more signal, called active from +8 up or from −8 down

z-score, inactive:
C=CCOC(=O)[C@@H]1[C@H]2C(=O)O[C@H](c3ccccc3)[C@H](c3ccccc3)N2[C@H](c2ccc(OCCOC(=O)[C@H]3C[C@H]4C(=O)N5CCC[C@H]5C(=O)N4[C@H]3c3ccc(O)cc3)cc2)[C@@]12C(=O)Nc1ccccc12 2.34
C[C@@H]1CC[C@H]2C(=O)N3[C@@H](CC[C@@H](C)[C@@H]3c3cccc(N4CCOCC4)c3)C(=O)N2[C@H]1c1cccc(N2CCOCC2)c1 0.107
COc1ccc(-c2ccccc2[C@@H]2N[C@H](C(=O)O)CC[C@H]2C)cc1 0.522
CN1CCC(CCCO)=CC1C1CC1 (configuration not stated) 1.08
C=CCC(OC(C)=O)[C@@H]1[C@@H](N(Cc2cc3ccccc3o2)C(=O)c2ccc(C)cc2)c2cc(OCCCO)ccc2N1C(=O)c1ccc2ccccc2n1 (some centres not stated) 3.08
C[C@H]1COC(=O)[C@H](Cc2ccccc2)NC(=O)[C@@H](C)COC(=O)[C@H](Cc2ccccc2)NC1=O -0.0556
CCN1C(C)=C(C(=O)OC)[C@@H](c2ccccc2)N2C(=O)[C@@]3(C(=O)OC)O[C@@]12[C@@H]1C(=O)N(c2ccccc2)C(=O)[C@@H]13 0.325
CCCC/C=C/[C@H]([C@@H](O)Cc1ccccc1)N(CC#Cc1ccccc1)Cc1ccccc1Br 2.99
Cc1ccc(S[C@]2(C(=O)NCCCN(C)C)CC(=O)N(C3CCCCC3)[C@@H]2c2ccc(CO)cc2I)cc1 1.16
CO[C@@H]1COC(=O)[C@H](C)NC(=O)CC=C[C@@H](C)[C@H](NS(=O)(=O)c2ccc(C)cc2)COC(=O)CC=C[C@@H]1C 0.117
C=CCNC(=O)[C@H]1[C@@H]2C(=O)O[C@@H](c3ccccc3)[C@@H](c3ccccc3)N2[C@@H](c2ccccc2OCCO)[C@]12C(=O)N(C(=O)OCCOC)c1ccc(C#CCC(C(=O)OC)C(=O)OC)cc12 2.88
CC(=O)NCCCC[C@@H]1NC(=O)[C@@H]2C[C@H](C(=O)NCCCCCCN(C)C)[C@H](c3ccc(O)cc3)N2C1=O 1.03
O=C(NCC(O)CO)[C@]1(Cc2ccccc2)N=C(c2ccc(OCCCO)cc2)O[C@@H]1c1ccccc1 (some centres not stated) 0.738
C[C@H]1NC(=O)[C@@H](C)NC(=O)[C@@]23C(=O)N[C@@H](Cc4ccccc4)C2[C@H](C)[C@@]2(C)O[C@H]2C3/C=C/C/C=C\CNC1=O (some centres not stated) 2.35
CC(C)N1CC=CC23O[C@@H]4/C=C\CCCOC(=O)C4[C@H]2C(=O)N(CCO)[C@@H]3C1=O (some centres not stated) 3.41
C=CC[C@]1(C(=O)O)N=C(c2ccc(OCCCO)cc2)O[C@H]1c1ccccc1 1.14
CC(C)CNC(=O)[C@@]1(C)c2ccccc2C(=O)N(Cc2ccc(OC(F)(F)F)cc2)[C@H]1c1ccc(CO)cc1 1.28
CO[C@H]1COC(=O)[C@H](Cc2ccccc2)NC(=O)CC=C[C@@H](C)[C@H](OC)COC(=O)CC=C[C@@H]1C 0.284
C=C(COC)/C(=C/C[C@@H](OC(=O)c1ccncc1)c1ccc(OCCO)cc1)c1cc(C(=O)OC)ccc1OC 2.31
CSCC[C@@H]1NC(=O)CC=C[C@@H](C)COC(=O)[C@H](CCSC)NC(=O)CC=C[C@@H](C)COC1=O -0.77
O=C1OCC=C[C@H]2OC34C=CCN(Cc5ccccc5)C(=O)[C@H]3N(CCCCCO)C(=O)[C@@H]4[C@@H]12 (some centres not stated) 2.14
Cc1ccc(S[C@]2(C(=O)NCCN3CCOCC3)CC(=O)N(C3Cc4ccccc4C3)[C@@H]2c2ccc(CO)cc2I)cc1 1.86
COC(=O)C[C@H]1O[C@]2(C(=O)N(C)c3ccccc32)[C@@H](C)[C@@H]1[Si](C)(C)c1ccc(OC)cc1 2.42
CC/C=C/C(=O)N(C[C@@H]1CCCO1)[C@@H]1CC(C(=O)NCCO)=C[C@H](Oc2c(I)cc(CO)cc2OC)[C@H]1O 1.24
C=C[C@H](OC)[C@@H](OC(=O)Nc1ccc(SC)cc1)c1ccc(OC)c(O)c1 2
CN1C2C=C(c3ccc(CO)cc3)C(C3C(=O)N(C(N)=O)C(=O)C32)C1c1cccs1 (configuration not stated) 1.37
C=CCN(C(=O)C1N(c2ccc(CCO)cc2)C(=O)C2C(C(=O)O)C3C=CC21O3)C(C)(C)C (configuration not stated) 2.75
